Sampled rows, rich in hits. Any-hit rate of the full collection: about 3.1%.
MITF TRPM1 HTS: activators of MITF-driven TRPM1 promoter activity in SK-MEL-5 cells. SK-MEL-5 TRPM1-promoter luciferase, 24 h; % of positive control, neutral wells = 0. activation, % at 12.5 µM. 300,000 compounds, 0.75% hits. AID 588334;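 active = mean activation of at least 80% with every replicate also reaching 80%; inconclusive = mean reaches 80% but some replicate falls short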
esBAF inh: blocks esBAF chromatin remodeling in mouse ES cells. Bmi1-luciferase knock-in reporter, 24 h; 100% = twice the neutral-well signal. reporter increase, % at 12.5 µM. 350,000 compounds, 2% hits. AID 602393; in the data active = activation above about 40%; inconclusive = no clear call, values can overlap the other calls;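 note: a rise in the Bmi1 reporter signal indicates esBAF inhibition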
Wnt act: activates Wnt/beta-catenin signaling in a reporter cell assay. activator, plate reader. 300,000 compounds, 1.2% hits. activation, % at 9.35 µM; in the data active = activation above about 30%, passing the limit was not always enough; inconclusive = no clear call, values can overlap the other calls
Rtt109 HAT inh: inhibitors of Candida albicans Rtt109/Vps75 histone acetyltransferase | Q5AAJ8 | purified Rtt109/Vps75, ThioGlo CoA-SH fluorescence, 4 h | inhibition, % at 34.9 µM | 330,000 compounds, 0.16% hits;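 active = inhibition of at least 50% in every replicate; inconclusive = best replicate reaches 50% inhibition but some replicates fall short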
Target sequence (Q5AAJ8 whole entry, looked up): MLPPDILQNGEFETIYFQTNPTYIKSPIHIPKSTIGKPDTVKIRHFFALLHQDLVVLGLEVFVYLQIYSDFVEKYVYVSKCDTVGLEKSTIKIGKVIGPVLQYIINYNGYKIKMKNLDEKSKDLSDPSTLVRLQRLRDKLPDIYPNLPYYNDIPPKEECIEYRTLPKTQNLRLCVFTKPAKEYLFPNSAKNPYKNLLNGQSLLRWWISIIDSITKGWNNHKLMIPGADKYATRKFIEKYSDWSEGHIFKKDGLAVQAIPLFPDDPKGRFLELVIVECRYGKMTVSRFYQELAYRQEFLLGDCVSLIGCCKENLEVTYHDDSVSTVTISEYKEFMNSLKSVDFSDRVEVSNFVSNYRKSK
C2C12 statin: protects C2C12 myotubes from simvastatin toxicity | rescue of ATP level, % at 7.49 µM | ATP luminescence, 48 h; scaled: DMSO 0, geranylgeraniol control 100 | 330,000 compounds, 0.78% hits;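 active = mean ATP rescue above about 67%, or every replicate alone reaching that limit, limit read from the data, passing the limit was not always enough; inconclusive = no clear call, values can overlap the other calls; inactive = mean under the limit and some replicate under it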;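 note: myotubes were challenged with 10 µM simvastatin during compound exposure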
Numbers stand for hits; 0 = inactive; ? = inconclusive; - = no result given.

SMILES	MITF TRPM1 HTS	esBAF inh	Wnt act	Rtt109 HAT inh	C2C12 statin
Cn1c(SCc2nc3ccccc3n2CCO)nc2ccccc21	0	-	0	0	-
CCOc1ccccc1CNC(=O)c1cc2oc3ccccc3c2n1C	-	0	0	0	0
CCCCNc1cc(NC(C)=O)cc2cc(OC)c(OC)cc12	0	47	-	0	0
Cc1ccccc1/C=N\NC(=O)c1csnn1	-	0	0	0	-
CN(C)c1ccc(C2C3C(=O)N(c4ccc(C(=O)O)cc4)C(=O)C3ON2c2ccccc2)cc1 (stereo not given)	0	0	0	0	100.9
CCOc1ccc2nc(N3CCCC(C(=O)NCCCN4CC(C)CC(C)C4)C3)sc2c1 (stereo not given)	0	0	0	0	0
CC1CC(C)CN(C(=O)CCNS(=O)(=O)c2cccs2)C1 (stereo not given)	0	-	0	0	-
CCC(=O)NC(=S)Nc1ccc2oc(-c3ccc(OC)cc3)nc2c1	0	-	0	0	-
C[C@H](CO)N1C[C@H](C)[C@@H](CN(C)S(=O)(=O)c2ccc(Cl)cc2)Oc2ccc(NS(=O)(=O)c3cn(C)cn3)cc2CC1=O	-	0	-	-	0
CNC[C@H]1OCCCC[C@@H](C)Oc2ccc(NC(=O)c3ccccc3)cc2C(=O)N([C@H](C)CO)C[C@@H]1C	-	0	-	-	0
COc1ccc(C2=NN(C(=O)c3ccccc3)C(c3cccc([N+](=O)[O-])c3)C2)cc1 (stereo not given)	0	-	0	0	-
O=C(c1ccccc1)N1CCN(C(=O)c2ccc(OC(F)(F)F)cc2)CC1	0	0	0	0	98
O=C(Nc1ccc(Cl)c(Cl)c1)OCc1cccnc1	85.9	53.3	0	0	0
O=C(COc1ccc(Cl)cc1Cl)Nc1cccnc1	94	-	?	0	-
CCOC(=O)C1=C(C)Nc2ccccc2S1	0	0	0	51	0
CC(C)(C)c1ccc(SCCc2ccccn2)cc1	102.4	-	60.6	0	-
Cc1cnc(C(=O)OCC(=O)NCc2ccccc2)cn1	-	0	0	0	0
Cc1ccc(C2=NN3C(=O)c4ccccc4C3C2)cc1 (stereo not given)	0	0	39.3	0	0
CCc1ccc(C(=O)Nc2nc(C)cs2)s1	0	0	?	0	0
CC(C)c1ccc(C(O)Cc2nc3ccccc3n2C)cc1 (stereo not given)	-	-	0	0	-
O=C(N/N=C/c1ccccc1[N+](=O)[O-])c1cccs1	-	-	45	0	-
CCOC(=O)c1c(C)[nH]c(C(=O)OCc2ccccc2)c1C	92	76	43	0	0
CCC(=O)N1C[C@H](O)COC[C@@H]2O[C@@H](CC(=O)NCC3CCCCC3)CC[C@H]21	-	0	-	-	0
C/C(=N/NS(=O)(=O)c1ccc(C)cc1)c1c(O)c2ccccc2oc1=O	0	0	0	0	0
CNC(=O)C[C@@H]1CC[C@@H]2[C@@H](COc3ccc(NC(=O)Nc4c(C)noc4C)cc3C(=O)N2C)O1	-	0	-	-	0
SMILES	MITF TRPM1 HTS	esBAF inh	Wnt act	Rtt109 HAT inh	C2C12 statin
Cc1[nH]c2ccc(C(=O)NC3CCC(C)CC3)cc2c1C (stereo not given)	85	56	0	0	0
Cc1ccc(O)c(C(=O)CC(=O)c2ccc(Cl)cc2)c1	-	0	0	0	0
O=C(C[C@@H]1C=C[C@@H](NC(=O)c2ccc(F)cc2)[C@H](CO)O1)NCCc1ccncc1	-	0	-	-	0
O=C(N/N=C/c1ccccc1O)c1cccc(C(F)(F)F)c1	0	-	-	0	-
CC(/C=C/c1ccco1)=N/NC(=O)OC(C)(C)C	0	-	57	0	-
Cc1ccc2nc(-c3ccc(NC(=O)CSCC(=O)O)cc3)sc2c1	103.0	0	71.8	0	0
COCC(=O)N(C)C[C@H]1Oc2cc(C#CC3CCCC3)ccc2S(=O)(=O)N([C@H](C)CO)C[C@H]1C	-	-	-	-	0
N#Cc1c(-c2ccccc2)nc(SCC(=O)N2c3ccccc3Sc3ccccc32)[nH]c1=O	0	-	0	58	-
Cc1cnc(C(=O)N(c2ccccc2)C(c2ccccc2)c2nc3ccccc3[nH]2)cn1 (stereo not given)	-	45	0	-	0
Cc1ccc(-n2ccc(=O)c(-c3ccnc(SCc4cccc(Cl)c4)n3)n2)cc1	-	0	0	0	84.3
O=C(Cn1cc(C(F)(F)F)cc(Cl)c1=O)NCc1ccc(F)cc1	0	58	0	0	0
CC(Cc1ccccc1)N/C=C1/CC(=O)NC1=O (stereo not given)	0	0	0	0	0
COc1ccccc1NS(=O)(=O)c1ccc(OC)c(OC)c1	0	0	0	0	0
COc1ccc(NC(=O)N(C)C[C@@H]2OCCCC[C@@H](C)Oc3ccc(NC(=O)Nc4ccccc4)cc3C(=O)N([C@H](C)CO)C[C@@H]2C)cc1	-	0	-	-	-
COc1ccccc1C(=O)O/N=C(\N)c1ccccc1Cl	0	-	70.4	0	-
Cc1cccc(-n2ncc3c(NCc4ccccc4)ncnc32)c1	0	0	0	0	0
C[C@H]1CCCCO[C@@H](CN(C)C(=O)Nc2ccccc2)[C@@H](C)CN([C@@H](C)CO)C(=O)c2cc(NC(=O)Nc3ccc4c(c3)OCO4)ccc2O1	-	44.1	-	-	0
COc1cccc(NC(=O)n2ncc3c(C)cccc32)c1	0	0	45	0	0
CC(C)(C)c1nnc(NC(=O)COc2ccc3c(c2)OCO3)s1	85.0	68.8	0	0	0
CN(C)C(=O)C[C@@H]1CC[C@H](NC(=O)Nc2cccc(F)c2)[C@@H](CO)O1	-	0	-	-	0
COCC(=O)Nc1ccc2c(c1)[C@H]1C[C@@H](CC(=O)NCc3ccc(-c4ccccc4)cc3)O[C@H](CO)[C@H]1O2	-	0	-	-	0
COC(=O)C[C@H]1CC[C@@H]2[C@H](COC[C@@H](O)CN2C(=O)Nc2cccc(F)c2)O1	-	0	-	-	0
N#Cc1c(-c2ccccc2)nc(SCC(=O)N(c2ccccc2)c2ccccc2)[nH]c1=O	0	0	0	0	0
CCCCC(=O)N1CCN(c2nc3ccc(Cl)cc3s2)CC1	0	50	0	0	0
CCc1cccc(NC(=O)Nc2cccs2)c1	0	59	-	0	0
CCCNC(=O)N[C@@H]1CC[C@@H](CCn2cc(C3CCCC3)nn2)O[C@@H]1CO	-	0	-	-	0
C[C@H]1CN([C@@H](C)CO)S(=O)(=O)c2ccc(C3=CCCCC3)cc2O[C@H]1CN(C)C(=O)CN(C)C	-	0	-	-	0
CCOc1ccc(NC(=O)c2cc3ccccc3cc2OC)cc1	0	?	0	0	0
COCC(=O)N(C[C@@H]1N[C@H](CO)[C@H]1c1ccc(C2=CCCC2)cc1)C(C)C	-	0	-	-	0
COc1ccc2[nH]c(O)c(N=NC(=O)c3ccc(NS(=O)(=O)c4cccs4)cc3)c2c1	0	44	0	0	0

Bioassay records deposited in PubChem BioAssay by Broad Institute.
